About 83,000 compounds went through this panel and 20% of them were active in at least one assay; those are over-represented in the sample as a whole.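 For each line, cells grew in 96-well plates with the test compound present at a single concentration for 48 hours.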 Unmarked numbers belong to inactive results. Calls of active or inactive are those of the source. How the source made its calls: active means growth percent below 10; inactive means the rest.
What was measured:
Experiment in all cases: NCI-60 one-dose screen, 48 h (100 = growth as untreated, 0 = no growth, -100 = all killed)
Conditions in all cases: 10 µM unless noted
SK-MEL-2 melanoma = tested on: SK-MEL-2 melanoma
EKVX NSCLC = tested on: EKVX NSCLC
SN12C renal = tested on: SN12C renal
UO-31 renal = tested on: UO-31 renal
TK-10 renal = tested on: TK-10 renal
ACHN renal = tested on: ACHN renal
CAKI-1 renal = tested on: CAKI-1 renal
A498 renal = tested on: A498 renal
CCRF-CEM leukemia = tested on: CCRF-CEM leukemia
MOLT-4 leukemia = tested on: MOLT-4 leukemia
SR leukemia = tested on: SR leukemia
RPMI-8226 leukemia = tested on: RPMI-8226 leukemia
OVCAR-8 ovarian = tested on: OVCAR-8 ovarian
OVCAR-5 ovarian = tested on: OVCAR-5 ovarian
OVCAR-4 ovarian = tested on: OVCAR-4 ovarian
SK-OV-3 ovarian = tested on: SK-OV-3 ovarian
IGROV1 ovarian = tested on: IGROV1 ovarian
OVCAR-3 ovarian = tested on: OVCAR-3 ovarian
HS 578T breast = tested on: HS 578T breast
NCI/ADR-RES ovarian = tested on: NCI/ADR-RES ovarian

SMILES	growth (SK-MEL-2 melanoma)	growth (EKVX NSCLC) [%]	growth (SN12C renal) [%]	growth (UO-31 renal)	growth (TK-10 renal) [%]	growth (ACHN renal) [%]	growth (CAKI-1 renal) [%]	growth (A498 renal)	growth (CCRF-CEM leukemia)	growth (MOLT-4 leukemia)	growth (SR leukemia) [%]	growth (RPMI-8226 leukemia)	growth (OVCAR-8 ovarian) [%]	growth (OVCAR-5 ovarian) [%]	growth (OVCAR-4 ovarian) [%]	growth (SK-OV-3 ovarian)	growth (IGROV1 ovarian) [%]	growth (OVCAR-3 ovarian)	growth (HS 578T breast) [%]	growth (NCI/ADR-RES ovarian) [%]
COc1ccc(-c2cnc(-c3ccncc3-c3cccc(OC)c3)o2)cc1	5.27% (active)	58.1	15	42.6%	30.5	17.1	32	35.3%	3.12% (active)	11.5%	10.2	8.95% (active)	26	57.4	37.6	-5.44% (active)	37.1	-13.1% (active)	53.3	10.1
O=C(Nc1ccncc1)C(=O)c1cn(S(=O)(=O)c2cccc(Cl)c2F)c2ccccc12	60.6%	59.2	82.9	56.9%	112	101	68.3	72%	66.4%	60.2%	20	50.2%	82.1	101	65.4	97.3%	70.9	74.7%	84.7	59.3
O=C(Nc1ccc(Br)cc1)Nc1cccc(Br)c1	26%	41	32.5	34.9%	29.2	14.9	50.3	21.4%	15.6%	1.92% (active)	38	8.97% (active)	–	76.8	28.8	75.2%	25.5	16.2%	76	46.4
CC(C)CC(=O)C(CCc1ccccn1)C(C)C (stereo not drawn)	103%	99.4	107	103%	102	101	79	91.8%	97.2%	108%	108	95.8%	105	105	111	120%	114	118%	–	102
Cc1cc([N+](=O)[O-])c(C)cc1N	107%	101	106	77.6%	102	103	92.8	87.2%	106%	101%	90.9	96.5%	102	116	–	111%	96.9	104%	107	106
CN(C)N1C(=O)c2c(Cl)c(Cl)c(Cl)c(Cl)c2C1=O	105%	124	103	95.9%	98	133	126	106%	89%	88.3%	87.5	97%	105	115	111	106%	–	122%	99	101
NC(=O)N/N=C\c1ccc([N+](=O)[O-])o1	114%	75.2	104	85.2%	113	98.8	86.9	90.1%	19.9%	103%	96.1	86%	–	103	–	114%	105	109%	79.2	95.1
CC(=O)NC1C(O[C@H]2C[C@H]3[C@@H]4CC=C5C[C@@H](O)CC[C@]5(C)[C@H]4CC[C@]3(C)[C@H]2[C@H](C)C(=O)CCC(C)C)OCC(O)C1O (stereo partly drawn)	-15.9% (active)	46.3	89.6	1.5% (active)	60.4	44.3	30.2	-20.3% (active)	11.5%	-8.22% (active)	18.7	-9.81% (active)	66.3	74.2	87.8	37.9%	72	72%	–	88.8
